Structures can show the parent of a compound that is named as a salt. ± gives the standard deviation.

The test system of this assay is Jurkat. The assay can be described thus: mean cell size (FSC-A) relative to DMSO control (fraction of control); higher = larger cells. The conditions noted are these: 48 h. Put shortly: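 Jurkat cells seeded at 600 cells/µl were incubated 1 h, then exposed for 48h to the Enzo Screen-Well FDA Approved Drug Library v2.0 at 25µM in 0.9% (v/v) final DMSO. Drugs that cut counts below 20% of controls were diluted 10-fold and retested, down to 25nM. Cell count and mean cell size (forward scatter area) were read on an Accuri C6 flow cytometer, relative to solvent-only controls. Plates held 6-12 controls; values are means of 3 biological replicates.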
`CC(COc1ccccc1)N(CCCl)Cc1ccccc1` (configuration not stated) [Phenoxybenzamine·HCl] (concentration: 25 µM) registered a mean cell size of 0.965 ± 0.021.
The value for `CC(=O)O[C@H]1C(=O)[C@@]2(C)[C@H]([C@H](OC(=O)c3ccccc3)[C@]3(O)C[C@H](OC(=O)[C@H](O)[C@@H](NC(=O)c4ccccc4)c4ccccc4)C(C)=C1C3(C)C)[C@]1(OC(C)=O)CO[C@@H]1C[C@@H]2O` [Paclitaxel (Taxol)] (concentration: 25 nM) was 1.07 ± 0.022.
Then `COCCOC(=O)C1=C(C)NC(C)=C(C(=O)OC(C)C)C1c1cccc([N+](=O)[O-])c1` (configuration not stated) [Nimodipine] (concentration: 25 µM), with 0.938 ± 0.027.
Then `COc1ccc(CC2c3cc(OC)c(OC)cc3CC[N+]2(C)CCC(=O)OCCCCCOC(=O)CC[N+]2(C)CCc3cc(OC)c(OC)cc3C2Cc2ccc(OC)c(OC)c2)cc1OC` (configuration not stated) [Atracurium Besylate] (concentration: 25 µM), with 1.04 ± 0.008.
`C[C@H](CCC(=O)O)[C@H]1CC[C@H]2[C@@H]3[C@H](O)C[C@@H]4C[C@H](O)CC[C@]4(C)[C@H]3CC[C@]12C` [Chenodiol (Chenodeoxycholic Acid)] (concentration: 25 µM) came in with a mean cell size of 0.946 ± 0.037.
The value for `O=C(O)P(=O)(O)O` [Foscarnet·Na (Sodium Phosphonoformate Tribasic Hexahydrate)] (concentration: 25 µM) was 0.936 ± 0.065.
In the case of `CN(C/C=C/c1ccccc1)Cc1cccc2ccccc12` [Naftifine·HCl] (concentration: 25 µM), the mean cell size was 0.956 ± 0.028.
Then `CC(C)(C)C(=O)OCOP(=O)(COCCn1cnc2c(N)ncnc21)OCOC(=O)C(C)(C)C` [Adefovir Dipivoxil] (concentration: 25 µM), with 1.3 ± 0.043.
The value for `CN[C@@H]1[C@H](O)[C@H](NC)[C@H]2O[C@@]3(O)C(=O)C[C@@H](C)O[C@H]3O[C@@H]2[C@H]1O` [Spectinomycin·HCl Pentahydrate] (concentration: 25 µM) was 1.05 ± 0.014.
Turning to `Cc1c(OCC(F)(F)F)ccnc1C[S+]([O-])c1nc2ccccc2[nH]1` (configuration not stated) [Lansoprazole] (concentration: 25 µM), the mean cell size stood at 0.927 ± 0.027.
Compound `C[C@H]1C[C@@H]2[C@H]([C@@H](O)C[C@@]3(C)[C@H]2CC[C@]3(O)C(=O)CO)[C@@]2(C)C=CC(=O)C=C12` [Methylprednisolone] (concentration: 25 µM) registered a mean cell size of 0.908 ± 0.013.
`CCC(=O)O[C@]1(C(=O)CCl)[C@@H](C)C[C@H]2[C@@H]3CCC4=CC(=O)C=C[C@]4(C)[C@@]3(F)[C@@H](O)C[C@@]21C` [Clobetasol Propionate] (concentration: 25 µM) came in with a mean cell size of 0.898 ± 0.015.
Then `CC(C)NCC(O)COc1cccc2[nH]ccc12` (configuration not stated) [Pindolol] (concentration: 25 µM), with 0.976 ± 0.065; and `CCN(CC)CC#CCOC(=O)C(O)(c1ccccc1)C1CCCCC1` (configuration not stated) [Oxybutynin Chloride] (concentration: 25 µM), with 0.904 ± 0.022; and `CCN(CC)CCOC(=O)C1(C2CCCCC2)CCCCC1` [Dicyclomine·HCl] (concentration: 25 µM), with 0.9222 ± 0.0091.
For the compound `CCCCCN(C)CCC(O)(P(=O)(O)O)P(=O)(O)O` [Ibandronate·Na Monohydrate] (concentration: 25 µM), the mean cell size worked out at 0.941 ± 0.063.
Then `CCC1=C[C@@H]2CN(C1)Cc1c([nH]c3ccccc13)[C@@](C(=O)OC)(c1cc3c(cc1OC)N(C)[C@H]1[C@@](O)(C(=O)OC)[C@H](OC(C)=O)[C@]4(CC)C=CCN5CC[C@]31[C@@H]54)C2` [Vinorelbine] (concentration: 250 nM), with 0.941 ± 0.031.
The compound `CCOC(=O)C1=C(C)NC(C)=C(C(=O)OC)C1c1cccc(Cl)c1Cl` (configuration not stated) [Felodipine] (concentration: 25 µM) yielded a mean cell size of 0.9169 ± 0.007.
Then `COC(=O)Nc1nc2cc(C(=O)c3ccccc3)ccc2[nH]1` [Mebendazole] (concentration: 250 nM), with 0.965 ± 0.029; and `CC(C[N+](C)(C)C)OC(N)=O` (configuration not stated) [Bethanechol Chloride] (concentration: 25 µM), with 0.926 ± 0.034.
Then `NNc1nncc2ccccc12` [Hydralazine·HCl] (concentration: 25 µM), with 0.98 ± 0.075.
The value for `CC1(C)S[C@@H]2[C@H](NC(=O)[C@H](N)c3ccc(O)cc3)C(=O)N2[C@H]1C(=O)O` [Amoxicillin] (concentration: 25 µM) was 0.988 ± 0.012.

Values taken from the supplement of paper PMC4709259.
